SMILES strings stand for the structures. Results with a measured potency or affinity are listed apart. Results filed as inconclusive are left out. Activity calls are given as the source filed them. The rule behind the calls is not given here.

This test is described as follows: THP-1 cell cytotoxicity, cytotoxicity control, set 5 (AID 588443). The following applies: THP-1 cell viability, cytotoxicity CC50; series mostly up to 100 µM.
`CCOC(=O)CSc1ncnc2c1cnn2-c1ccccc1`: the outcome was inactive.
Consider `COC(=O)CSc1ncnc2c1cnn2-c1ccc(C)cc1C`, for which the outcome was inactive.
With `CCOC(=O)CSc1ncnc2c1cnn2-c1ccc(C)cc1C`, the call was inactive.
For `COc1ccc(N2CCN(C(=O)c3ccc(CNc4c(N5CCOCC5)c(=O)c4=O)cc3)CC2)cc1`, the call was inactive.

Source of the values: PubChem BioAssay AID588443 (Southern Research Specialized Biocontainment Screening …, 2011).
